Shown is part of a subset that was picked to be rich in hits.
TTR transcr act: TTR transcription activation, primary screen | AID 1117267 | activation, % at 16.7 µM | SH-SY5Y TTR promoter Gaussia luciferase, luminescence; 100% = recombinant luciferase protein wells | actives 1.3% (n = 92,000);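 active means activation above the mean of all tested compounds plus 3 SD, cut at about 9.5% in these data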;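 further: cells exposed to compounds for one day before reading; 0% = median of all test compound wells on the plate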
TTR inh HuH7: counter-screen for TTR activators: TTR transcription inhibitors in HuH7 cells; shares compounds with TTR transcr act; HuH7 TTR promoter-Gaussia luciferase reporter, luminescence; inhibition, % at 16.7 µM; actives 4% (n = 1,100);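 active means average inhibition above the solvent-only control wells' mean plus 3 SD, cut at about 15% in these data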;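 further: 0% = cells with DMSO only and 100% = cells with inhibitor control FD; inhibitors lower well luminescence so higher value means more inhibition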
TTR up confirm: confirmation of human transthyretin transcription activators | activation, % at 16.7 µM | 1,100 tested, under 10 active | shares compounds with TTR transcr act | SHSY5Y TTR promoter Gaussia luciferase, luminescence; 100% = purified Lucia enzyme wells, no cells;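 active means mean activation above a set limit taken from the earlier primary screen, cut at about 11% in these data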;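 further: 0% = DMSO-treated cells and 100% = recombinant Lucia luciferase without cells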
* = called active by the depositor.

SMILES	TTR transcr act	others
COc1cc(CO)ccc1OCC(=O)N1CCc2ccccc21	-1.9
CC(C)(C)CCN1C[C@@H]2C(CNC(=O)c3cc(Cl)cc(Cl)c3)[C@@H]2C1 (some centres undefined)	-1.9
Nc1[nH]c2cc(C(F)(F)F)ccc2c1C(=O)NC1CCCCC1	0.9
C=CCN1C(=O)[C@@H](CC(=O)NCc2ccc(C)o2)[C@]2(C(=O)OC)CCCCC=C12	-1.1
O=C(NCc1nc2ccccc2[nH]1)C1=C[C@H](C2CCCCC2)C[C@H](OCCCCO)O1	3.1
NC(=O)c1nsc(C(=O)N(CC(=O)NC2CCCCC2)c2cccc(F)c2)c1N	1.3
CCOC(=O)c1cnn(-c2ccccc2)c1NC(=O)c1ccccc1	-1.1
O=C(Cn1ccccc1=O)c1cccs1	17.3*	TTR inh HuH7=-11.7;TTR up confirm=-0.6
N#CC(C(=O)c1ccccc1)=C1SCCS1	9.5
Cc1noc(C)c1COc1cccc(C(=O)OCCOc2ccc(F)cc2)c1	11.5*	TTR inh HuH7=-7.5;TTR up confirm=0.6
CCOC(=O)N1CCN(C(=O)C[C@H]2C[C@@]3(C(=O)OC)C(=C[C@H](COCc4ccccc4)O[C@@H]3C)N(Cc3ccco3)C2=O)CC1	-1.1
CC(C)n1nnnc1-c1cccc(Cl)c1	11.8*	TTR inh HuH7=0.6;TTR up confirm=1.2
CCOc1ccc(CC(=O)Nc2ccc(NC(=O)c3ccco3)cc2)cc1OCC	0.4
O=C(Nc1cccc(Cl)c1)O[C@@H]1CC[C@@]23CCCN2C(=O)CCC[C@H]3C1	-1.6
O=c1cc(N2CCN(c3cccc(C(F)(F)F)c3)CC2)[nH]c(=O)n1-c1ccccc1	2.8
Cc1cc(C)c(NC(=O)CSc2cccc[n+]2[O-])c(C)c1	0.6
COc1ccc(/C=C2\N=C3CCCCCN3C2=O)cc1	2.6
CC(C)CNC(=O)OCc1cn(Cc2ccc(F)cc2F)nn1	-0.2
Cc1ccccc1CN1CCCCC(NC(=O)c2ccc(-c3ccccc3)cc2)C1=O (centres undefined)	-3.4
Cn1cnnc1SCc1ccc(C(=O)N/N=C(/CCC(=O)O)c2ccc(C(C)(C)C)cc2)cc1	-0.9
C[C@H]1CCCN1c1cccc2c1S(=O)(=O)N1CC[C@H](C1)O2	6.0
COC(=O)[C@]12C[C@H](CC(=O)NCc3cccc4ccccc34)C(=O)N(Cc3ccco3)C1=C[C@H](COCc1ccccc1)O[C@@H]2C	-0.5
CC(C)CCNC(=O)[C@H]1COC(O)([C@H](Cc2ccccc2)NC(=O)[C@@H](NC(=O)OCc2ccccc2)C(C)C)CN1C (some centres undefined)	1.6
O=C1c2ccccc2NC(c2ccccc2)N1CCCN1CCOCC1 (centres undefined)	-1.2
COc1cc2ccccc2cc1C(=O)NC1CCCC1	-0.2
SMILES	TTR transcr act	others
COc1ccc(C)cc1NC(=O)C(=O)NNC(=O)COc1ccc(Cl)cc1	1.6
CC(=O)Nc1ccc(OCC(O)Cn2nc(C)c(Br)c2C)cc1 (centres undefined)	-2.2
Cc1ccc(C(C(=O)NC2CCCC2)N(Cc2cccnc2)C(=O)c2snc(C(N)=O)c2N)o1 (centres undefined)	-0.5
CCc1cc2c(SCC(=O)C(C#N)=C3N(C)c4ccccc4N3C)ncnc2s1	9.9*	TTR inh HuH7=-28.9;TTR up confirm=0.5
COc1ccc2c(c1C(=O)/C=C/c1ccccc1)OC(C)(C)C=C2	-0.1
CC(=O)N(C)c1ccc(N=Nc2c(C)[nH]n(C(N)=S)c2=O)cc1	-0.8
Cc1cc(C)n(CC2CC(=O)N(c3ccc(Cl)c(Cl)c3)C2=O)n1 (centres undefined)	11.9*	TTR inh HuH7=-11.3;TTR up confirm=0.2
COc1ccc(C(C)n2c(C)c3c(C)nnc(C)c3c2C)cc1 (centres undefined)	9.8*	TTR inh HuH7=-9.3;TTR up confirm=1.1
COc1ccc2c(c1)sc(=N)n2CC(=O)Nc1cc(C)cc(C)c1	0.8
COc1ccc2nc(NC(=O)CSc3ccccc3)sc2c1	-1.0
CC(C)C(NC(=O)[C@H](Cc1ccccc1)NC(=O)OCc1ccccc1)P(=O)(O)OC(Cc1ccccc1)C(=O)O (some centres undefined)	1.2
CCCN1Cc2cccc(C(=O)N3CCN(c4ccc(F)cc4)CC3)c2C1=O	-1.5
O=C(Nc1ccccc1)Nc1c(-c2ccccc2)nc2ncccn12	-2.0
COC(=O)[C@]12C[C@H](CC(=O)N3CCCCC3)C(=O)N(Cc3ccc(Cl)cc3Cl)C1=C[C@H](COCc1ccccc1)O[C@@H]2C	0.8
Cc1ccc(-n2c(CNc3cccc(Cl)c3)n[nH]c2=S)cc1	2.3
CC1CN(C(=O)c2ccc(COc3ccccc3Br)o2)CC(C)O1 (centres undefined)	68.7*	TTR inh HuH7=-9.4;TTR up confirm=0.1
COc1cc(O)c([C@@H](CC(=O)N2CC(C)CC(C)C2)c2ccc3c(c2)OCO3)c(OC)c1 (some centres undefined)	1.2
COc1ccc(NC(=O)c2oc3ccccc3c2CSC)cc1S(=O)(=O)N1CCOCC1	-0.7
FC(F)(F)c1ccccc1Cn1ccc2ccc(-c3ccc4ccn(Cc5ccccc5C(F)(F)F)c4c3)cc21	18.2*	TTR inh HuH7=-6.1;TTR up confirm=-0.4
CCCCNC(=O)C1(C)CCC(=O)N1CCOC (centres undefined)	12.6*	TTR inh HuH7=-8.1;TTR up confirm=-0.5

Source: PubChem (The Scripps Research Institute Molecular Screening Center)
